Experimental data from PubChem BioAssay (Tox21).
Records with an inconclusive call do not appear. A call without a number means that no potency is given here. Activity calls are given as the source filed them. Calls follow the shape of the full dose curve.

Assay: qHTS assay to identify small molecule agonists of the AP-1 signaling pathway (AID 1159526)
Settings: ME-180 (cervical carcinoma) AP-1-bla reporter, beta-lactamase FRET ratio, 5 h; series mostly up to 76.8 µM

| SMILES | Potency |
| --- | --- |
| COc1ccc(/C=C/S(=O)(=O)NC(=O)c2ccc(C)cc2Cl)cc1 | inactive |
| O=C(Cl)c1cc(Cl)cc(Cl)c1 | inactive |
| Cc1ccccc1CCO | inactive |
| Cc1c(N=C=O)cccc1N=C=O | inactive |
| CC(C)Cc1nccs1 | inactive |
| O=C1CCCN1CCO | inactive |
| CC/C=C\CCO | inactive |
| S=c1[nH][nH]c(=S)s1 | inactive |
| CC(C)CCCCCOC(=O)CS | inactive |
| CC(=O)CC/C=C(\C)CC/C=C(\C)CC/C=C(\C)CCC=C(C)C | inactive |
| CC/C=C/CCO | inactive |
| CCCCCCC/C=C/C=O | inactive |
| CCOCCn1c(N2CCCN(C)CC2)nc2ccccc21 | inactive |
| CC(C)C[C@H](NC(=O)[C@H](Cc1ccccc1)NC(=O)c1cnccn1)B(O)O | inactive |
| O=C(N[C@@H](Cc1ccccc1)[C@@H](O)C(=O)N1C[C@@H](O)[C@@H](O)C1)c1cc2cc(Cl)ccc2[nH]1 | inactive |
| CCOc1cc(OCC)c(C(C)=O)cc1OCC | inactive |
| COc1ccc(/C=C/c2cc(OC)cc(=O)o2)cc1 | inactive |
| O=C(O)c1ccccc1[N+](=O)[O-] | inactive |
| CCCCCCCCNC | inactive |

| SMILES | Potency |
| --- | --- |
| C[Si](C)(C)O[Si](C)(C)O[Si](C)(C)C | inactive |
| CC(C)CCCCCCCOC(=O)c1ccc(C(=O)OCCCCCCCC(C)C)c(C(=O)OCCCCCCCC(C)C)c1 | inactive |
| Nc1ccc(-c2ccc(F)cc2)cc1 | inactive |
| Nc1ccc(C(=O)Oc2ccccc2)c(O)c1 | inactive |
| O=C(O)c1cc(C(=O)O)cc([N+](=O)[O-])c1 | inactive |
| CC(C)C/C=C(\C=O)c1ccccc1 | inactive |
| CC(C)(Cc1c[nH]c2ccccc12)NCC(O)COc1ccccc1C#N (configuration not stated) | inactive |
| O=P(c1ccccc1)(c1ccccc1)c1ccccc1 | inactive |
| COc1cc(C)c(Cc2cnc(N)nc2N)cc1OC | inactive |
| C=C[Si]1(C)O[Si](C)(C=C)O[Si](C)(C=C)O[Si](C)(C=C)O1 (configuration not stated) | inactive |
| O=C(O)c1ccc(O)c(O)c1 | inactive |
| O=[N+]([O-])c1ccc(Cl)cc1Cl | inactive |
| O=C(O)c1ccccc1-n1cc(C(=O)O)c(=O)c2cc(Nc3c(F)cc(F)cc3Cl)c(Cl)cc21 | inactive |
| Cc1c(Cl)cccc1[N+](=O)[O-] | inactive |
| CC(=O)c1ccc(Cl)c(Cl)c1Cl | inactive |
| Nc1ccc(F)cc1F | inactive |
| C/C(=C\C(C)CC(C)CC(C)C)C1CC(=O)OC1=O (configuration not stated) | inactive |
| CCN(CC)CC(=O)OCC(=O)[C@@]1(O)CC[C@H]2[C@@H]3CCC4=CC(=O)CC[C@]4(C)[C@H]3[C@@H](O)C[C@@]21C | inactive |
